Test results as given in the supplement of paper PMC10849652.
Targets with a hit are over-represented here; the source holds about 8,800 in all. About 0.5% of all pairs of compound and target were hits.

Columns and labels:
Assay in all cases: log2 fold change, soluble protein after heating vs DMSO (PISA); higher = thermal stabilisation; K562 lysate, 10 uM; active = over 0.2 and 3.5 SD of the protein, either way, in both replicates (recomputed)
nilotinib = compound: Cc1cn(-c2cc(NC(=O)c3ccc(C)c(Nc4nccc(-c5cccnc5)n4)c3)cc(C(F)(F)F)c2)cn1 [nilotinib]
How it was run: (§1)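 Values give the log-two fold change in thermal stability against solvent controls, from duplicates. Crude K562 extract at 1 mg/mL protein, made by dounce homogenisation in PBS pH 7.4 with 1 mM MgCl2, was treated with 10 μM compound for 30 min. After 3 min heating across 48°C-58°C, aliquots were pooled, adjusted to 0.5% NP-40 at 4°C and centrifuged at 21,000xg for 90 min. The supernatant was measured by TMTpro 16plex LC-MS/MS with channel sums equalised.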

[1] = compound: Cc1nc(Nc2n[nH]c3c2CN(C(=O)N[C@H](CN(C)C)c2ccccc2)C3(C)C)c2sccc2n1
How it was run: as §1

dasatinib = compound: Cc1nc(Nc2ncc(C(=O)Nc3c(C)cccc3Cl)s2)cc(N2CCN(CCO)CC2)n1 [dasatinib]
How it was run: as §1

[2] = compound: Cc1ncc(-c2ccnc(Nc3ccc(S(C)(=O)=O)cc3)n2)n1C(C)C
How it was run: as §1

[3] = compound: Cn1cc(-c2ccc3c(c2)CCN3C(=O)Cc2cccc(C(F)(F)F)c2)c2c(N)ncnc21
How it was run: as §1

quisinostat = compound: Cn1cc(CNCC2CCN(c3ncc(C(=O)NO)cn3)CC2)c2ccccc21 [quisinostat]
How it was run: as §1

tipifarnib = compound: Cn1cncc1[C@@](N)(c1ccc(Cl)cc1)c1ccc2c(c1)c(-c1cccc(Cl)c1)cc(=O)n2C [tipifarnib]
How it was run: as §1

[4] = compound: NC(=O)Nc1cc(-c2cccc(F)c2)sc1C(=O)N[C@H]1CCCNC1
How it was run: as §1

[5] = compound: NC(=O)c1cnc(N[C@@H]2CCCC[C@@H]2N)nc1Nc1cccc(-n2nccn2)c1
How it was run: as §1

[6] = compound: NC1(c2ccc(-c3nc4ccn5c(=O)[nH]nc5c4cc3-c3ccccc3)cc2)CCC1
How it was run: as §1

[7] = compound: NCC(=O)Nc1ccc(-n2nc(C(F)(F)F)cc2-c2ccc3c(ccc4ccccc43)c2)cc1
How it was run: as §1

vorinostat = compound: O=C(CCCCCCC(=O)Nc1ccccc1)NO [vorinostat]
How it was run: as §1

silmitasertib = compound: O=C(O)c1ccc2c(c1)nc(Nc1cccc(Cl)c1)c1ccncc12 [silmitasertib]
How it was run: as §1

[8] = compound: O=C1NC(=O)C(c2cnc3ccccn23)=C1c1cn2c3c(cc(F)cc13)CN(C(=O)N1CCCCC1)CC2
How it was run: as §1

entospletinib = compound: c1cn2cc(-c3ccc4cn[nH]c4c3)nc(Nc3ccc(N4CCOCC4)cc3)c2n1 [entospletinib]
How it was run: as §1

Measured: log2 fold change

MACROD1 (UniProt Q9BQ69)
inactive: nilotinib 0.036 | [1] -0.099 | dasatinib -0.066 | [2] 0.021 | [3] 0.055 | quisinostat -0.083 | tipifarnib 0.005 | [4] 0.022 | [5] -0.006 | [6] -0.024 | [7] 0.11 | silmitasertib 0.04 | [8] 0.05 | entospletinib 0.047
active: vorinostat -0.363

KIF11 (UniProt P52732)
active: vorinostat -0.252
inactive: nilotinib -0.016 | [1] 0.003 | dasatinib -0.021 | [2] -0.018 | [3] 0.034 | quisinostat -0.022 | tipifarnib -0.007 | [4] 0.006 | [5] 0 | [6] 0 | [7] -0.013 | silmitasertib 0.016 | [8] -0.033 | entospletinib 0.001

MME (UniProt P08473)
Sequence of UniProt P08473 (P08473 whole entry, looked up): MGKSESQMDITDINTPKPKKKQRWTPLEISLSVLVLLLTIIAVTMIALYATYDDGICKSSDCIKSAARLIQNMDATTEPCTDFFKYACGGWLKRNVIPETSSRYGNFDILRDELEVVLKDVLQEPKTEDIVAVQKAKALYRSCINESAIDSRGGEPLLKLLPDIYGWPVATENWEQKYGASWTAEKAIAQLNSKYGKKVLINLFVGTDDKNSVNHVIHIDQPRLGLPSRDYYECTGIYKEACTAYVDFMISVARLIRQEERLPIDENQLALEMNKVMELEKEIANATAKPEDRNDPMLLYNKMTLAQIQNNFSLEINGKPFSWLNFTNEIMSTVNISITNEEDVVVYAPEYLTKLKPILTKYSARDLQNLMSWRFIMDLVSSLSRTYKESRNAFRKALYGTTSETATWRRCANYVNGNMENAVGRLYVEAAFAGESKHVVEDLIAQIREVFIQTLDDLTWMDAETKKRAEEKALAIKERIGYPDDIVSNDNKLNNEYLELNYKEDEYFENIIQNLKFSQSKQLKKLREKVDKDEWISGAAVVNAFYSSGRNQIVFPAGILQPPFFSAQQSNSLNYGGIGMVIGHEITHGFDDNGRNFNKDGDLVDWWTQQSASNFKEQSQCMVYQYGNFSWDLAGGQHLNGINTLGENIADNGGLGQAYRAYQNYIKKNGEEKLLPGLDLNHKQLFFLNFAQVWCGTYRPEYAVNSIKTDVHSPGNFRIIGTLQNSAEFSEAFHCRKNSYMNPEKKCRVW
inactive: nilotinib -0.09 | [1] 0.082 | [2] 0.021 | [3] 0.104 | quisinostat -0.02 | tipifarnib -0.031 | [4] 0.085 | [5] 0.061 | [6] -0.014 | vorinostat 0.096 | silmitasertib -0.033 | [8] -0.038
active: dasatinib -0.513

MLST8 (UniProt Q9BVC4)
Sequence of UniProt Q9BVC4 (Q9BVC4 whole entry, looked up): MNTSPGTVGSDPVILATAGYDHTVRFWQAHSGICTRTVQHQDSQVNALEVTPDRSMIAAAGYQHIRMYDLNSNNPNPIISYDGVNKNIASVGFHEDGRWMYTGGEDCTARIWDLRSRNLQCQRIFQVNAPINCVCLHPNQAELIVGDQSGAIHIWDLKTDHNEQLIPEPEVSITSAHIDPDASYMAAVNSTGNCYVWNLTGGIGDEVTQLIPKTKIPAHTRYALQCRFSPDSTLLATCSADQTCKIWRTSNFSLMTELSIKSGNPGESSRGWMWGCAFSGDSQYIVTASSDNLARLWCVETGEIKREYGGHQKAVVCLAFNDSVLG
active: vorinostat -0.357
inactive: nilotinib -0.011 | [1] -0.006 | dasatinib 0.046 | [2] 0.079 | [3] -0.041 | quisinostat -0.058 | tipifarnib 0.076 | [4] 0.043 | [5] -0.065 | [6] -0.067 | [7] 0.006 | silmitasertib 0.104 | [8] 0.046 | entospletinib 0.043

LAGE3 (UniProt Q14657)
inactive: nilotinib -0.065 | [1] 0.186 | dasatinib 0.006 | [2] -0.055 | [3] 0.021 | quisinostat -0.03 | tipifarnib 0.1 | [4] 0.013 | [5] 0.017 | [6] 0.084 | [7] 0.045 | vorinostat -0.085 | silmitasertib -0.016 | [8] -0.041 | entospletinib -0.043

METTL21A (UniProt Q8WXB1)
Sequence of UniProt Q8WXB1 (Q8WXB1 whole entry, looked up): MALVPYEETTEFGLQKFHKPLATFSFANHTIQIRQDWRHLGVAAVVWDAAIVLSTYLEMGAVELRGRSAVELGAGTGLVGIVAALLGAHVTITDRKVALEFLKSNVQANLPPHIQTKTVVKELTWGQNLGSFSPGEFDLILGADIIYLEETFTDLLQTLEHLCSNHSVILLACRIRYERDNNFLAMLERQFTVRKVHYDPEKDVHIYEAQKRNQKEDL
inactive: nilotinib 0.017 | [1] 0.055 | dasatinib 0.023 | [2] 0.026 | [3] -0.064 | quisinostat -0.069 | tipifarnib -0.005 | [4] -0.001 | [5] -0.007 | [6] 0.003 | vorinostat 0.07 | silmitasertib -0.016 | [8] -0.013

MED28 (UniProt Q9H204)
inactive: nilotinib 0.053 | [1] 0.053 | dasatinib -0.004 | [2] 0.053 | [3] -0.006 | quisinostat -0.007 | tipifarnib 0.015 | [4] -0.013 | [5] -0.005 | [6] -0.014 | vorinostat -0.219 | silmitasertib 0.003 | [8] 0.09

MAPKAPK3 (UniProt Q16644)
active: vorinostat -0.43
inactive: nilotinib -0.024 | [1] 0.077 | dasatinib 0.023 | [2] -0.058 | [3] 0.016 | quisinostat 0.01 | tipifarnib 0.017 | [4] 0.021 | [5] 0.013 | [6] 0.009 | [7] -0.063 | silmitasertib -0.001 | [8] 0.162 | entospletinib -0.049

MICB, A0A140T979
inactive: nilotinib -0.044 | [1] 0.042 | dasatinib 0.024 | [2] 0.033 | [3] -0.055 | quisinostat -0.06 | tipifarnib -0.025 | [4] -0.004 | [5] 0.491 | [6] 0.21 | [7] 0.068 | vorinostat 0.196 | silmitasertib -0.121 | [8] 0.021 | entospletinib 0.35

LZTR1 (UniProt Q8N653)
inactive: nilotinib 0.016 | [1] 0.014 | dasatinib -0.063 | [2] -0.068 | [3] 0.008 | quisinostat -0.029 | tipifarnib -0.036 | [4] 0.099 | [5] -0.033 | [6] -0.019 | [7] -0.022 | silmitasertib 0.005 | [8] 0.013 | entospletinib 0.055
active: vorinostat -0.472

LPCAT1 (UniProt Q8NF37)
inactive: nilotinib -0.039 | [1] 0.015 | dasatinib -0.084 | [2] 0.014 | [3] -0.045 | quisinostat 0.016 | tipifarnib 0.046 | [4] 0.008 | [5] 0.053 | [6] 0.033 | [7] -0.011 | vorinostat 0.027 | silmitasertib -0.076 | [8] -0.026 | entospletinib -0.057

MAP2K1 (UniProt Q02750)
active: dasatinib 0.296 | [4] 0.4
inactive: nilotinib -0.02 | [1] 0.107 | [2] 0.057 | [3] -0.057 | quisinostat -0.064 | tipifarnib -0.037 | [5] 0.033 | [6] -0.02 | [7] -0.005 | vorinostat -0.116 | silmitasertib 0.108 | [8] 0.006 | entospletinib 0.03

MCMBP isoform 2 (UniProt Q9BTE3)
inactive: nilotinib 0.152 | [1] -0.039 | dasatinib 0.099 | [2] -0.144 | [3] -0.099 | quisinostat -0.076 | tipifarnib 0.066 | [4] -0.041 | [5] 0.082 | [6] -0.118 | [7] -0.153 | vorinostat -0.413 | silmitasertib -0.092 | [8] 0.064 | entospletinib -0.654

METTL2A (UniProt Q96IZ6)
inactive: nilotinib -0.012 | [1] 0.022 | dasatinib 0.044 | [2] -0.014 | [3] 0.03 | quisinostat -0.042 | tipifarnib 0.01 | [4] 0.057 | [5] -0.029 | [6] 0.005 | [7] 0.033 | silmitasertib -0.005 | [8] 0.058 | entospletinib -0.003
active: vorinostat -0.28

KIF22 (UniProt Q14807)
active: quisinostat -0.451
inactive: nilotinib 0.041 | [1] -0.021 | dasatinib -0.023 | [2] -0.029 | [3] -0.055 | tipifarnib -0.015 | [4] 0.081 | [5] -0.023 | [6] -0.171 | [7] 0.069 | vorinostat 0.158 | silmitasertib -0.128 | [8] 0.156 | entospletinib 0.001

MAST4 (UniProt O15021)
Sequence of UniProt O15021 (O15021 whole entry, looked up): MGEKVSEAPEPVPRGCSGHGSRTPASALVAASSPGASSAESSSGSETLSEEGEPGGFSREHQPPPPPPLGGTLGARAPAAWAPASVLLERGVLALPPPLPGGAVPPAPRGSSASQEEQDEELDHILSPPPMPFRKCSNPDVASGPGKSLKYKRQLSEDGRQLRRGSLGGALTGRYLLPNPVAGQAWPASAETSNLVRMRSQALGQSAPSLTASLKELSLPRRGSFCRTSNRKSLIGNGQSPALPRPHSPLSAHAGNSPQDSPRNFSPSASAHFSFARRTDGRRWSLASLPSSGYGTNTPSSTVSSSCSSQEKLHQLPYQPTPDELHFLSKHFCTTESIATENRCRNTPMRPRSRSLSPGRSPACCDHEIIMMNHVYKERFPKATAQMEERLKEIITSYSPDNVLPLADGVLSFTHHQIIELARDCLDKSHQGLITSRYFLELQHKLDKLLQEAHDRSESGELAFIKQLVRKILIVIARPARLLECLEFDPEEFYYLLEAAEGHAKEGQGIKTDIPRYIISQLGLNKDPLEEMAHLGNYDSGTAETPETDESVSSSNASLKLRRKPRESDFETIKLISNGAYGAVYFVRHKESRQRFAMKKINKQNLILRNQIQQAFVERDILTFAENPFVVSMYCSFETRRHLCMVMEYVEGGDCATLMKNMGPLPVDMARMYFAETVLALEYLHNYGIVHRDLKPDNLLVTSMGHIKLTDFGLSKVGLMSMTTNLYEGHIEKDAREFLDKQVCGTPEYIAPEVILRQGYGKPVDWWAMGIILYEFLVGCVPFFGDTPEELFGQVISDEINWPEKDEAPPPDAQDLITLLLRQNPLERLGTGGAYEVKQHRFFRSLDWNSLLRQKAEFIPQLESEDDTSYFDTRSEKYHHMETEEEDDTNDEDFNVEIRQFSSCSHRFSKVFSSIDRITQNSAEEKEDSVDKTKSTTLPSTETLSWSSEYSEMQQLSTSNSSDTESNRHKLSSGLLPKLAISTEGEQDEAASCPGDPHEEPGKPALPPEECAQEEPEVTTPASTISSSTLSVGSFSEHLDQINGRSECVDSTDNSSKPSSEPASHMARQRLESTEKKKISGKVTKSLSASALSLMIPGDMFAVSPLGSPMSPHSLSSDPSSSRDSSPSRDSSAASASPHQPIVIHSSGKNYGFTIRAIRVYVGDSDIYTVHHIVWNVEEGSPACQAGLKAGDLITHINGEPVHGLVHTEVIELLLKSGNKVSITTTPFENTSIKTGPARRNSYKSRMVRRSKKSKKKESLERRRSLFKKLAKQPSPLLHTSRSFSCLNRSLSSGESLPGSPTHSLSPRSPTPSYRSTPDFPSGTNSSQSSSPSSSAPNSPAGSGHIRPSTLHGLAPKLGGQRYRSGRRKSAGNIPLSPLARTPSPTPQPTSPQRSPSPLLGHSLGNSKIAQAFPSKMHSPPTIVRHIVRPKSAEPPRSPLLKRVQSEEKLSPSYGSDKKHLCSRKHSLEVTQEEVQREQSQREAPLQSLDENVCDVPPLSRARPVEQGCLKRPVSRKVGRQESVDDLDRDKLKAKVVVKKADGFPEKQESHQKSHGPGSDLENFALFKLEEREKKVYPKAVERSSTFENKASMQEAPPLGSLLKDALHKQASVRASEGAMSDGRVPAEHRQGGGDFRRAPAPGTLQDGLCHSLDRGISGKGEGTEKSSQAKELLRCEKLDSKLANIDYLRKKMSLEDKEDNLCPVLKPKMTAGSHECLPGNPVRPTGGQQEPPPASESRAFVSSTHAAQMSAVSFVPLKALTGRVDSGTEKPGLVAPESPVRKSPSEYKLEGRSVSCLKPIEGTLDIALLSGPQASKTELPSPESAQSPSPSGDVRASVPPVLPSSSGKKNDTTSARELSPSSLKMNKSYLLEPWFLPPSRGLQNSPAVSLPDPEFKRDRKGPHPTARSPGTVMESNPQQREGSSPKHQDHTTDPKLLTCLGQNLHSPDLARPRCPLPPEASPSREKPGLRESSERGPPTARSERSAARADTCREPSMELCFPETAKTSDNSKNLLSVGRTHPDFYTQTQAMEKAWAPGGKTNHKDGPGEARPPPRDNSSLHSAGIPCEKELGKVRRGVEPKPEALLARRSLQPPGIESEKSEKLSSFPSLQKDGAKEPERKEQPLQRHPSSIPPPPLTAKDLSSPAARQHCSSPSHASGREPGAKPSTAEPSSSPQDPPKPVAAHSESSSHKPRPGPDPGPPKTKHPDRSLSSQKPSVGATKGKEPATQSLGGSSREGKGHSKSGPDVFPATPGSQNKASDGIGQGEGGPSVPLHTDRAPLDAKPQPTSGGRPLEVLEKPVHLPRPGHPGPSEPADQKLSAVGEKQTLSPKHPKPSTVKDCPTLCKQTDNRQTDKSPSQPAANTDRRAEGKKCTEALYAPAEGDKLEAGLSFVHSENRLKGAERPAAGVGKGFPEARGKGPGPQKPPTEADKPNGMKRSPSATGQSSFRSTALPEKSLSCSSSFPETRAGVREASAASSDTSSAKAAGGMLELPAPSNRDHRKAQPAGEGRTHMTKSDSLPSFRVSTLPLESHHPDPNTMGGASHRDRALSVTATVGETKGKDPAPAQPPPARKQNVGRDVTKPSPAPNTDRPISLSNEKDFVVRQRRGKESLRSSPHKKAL
inactive: nilotinib -0.078 | [1] 0.114 | dasatinib 0.001 | [2] 0.08 | [3] 0.04 | quisinostat 0.104 | tipifarnib 0.012 | [4] 0.073 | [5] 0.021 | [6] 0.059 | [7] -0.073 | vorinostat -0.381 | silmitasertib 0.281 | [8] -0.025 | entospletinib 0.018

MOSPD2 (UniProt Q8NHP6)
Sequence of UniProt Q8NHP6 (Q8NHP6 whole entry, looked up): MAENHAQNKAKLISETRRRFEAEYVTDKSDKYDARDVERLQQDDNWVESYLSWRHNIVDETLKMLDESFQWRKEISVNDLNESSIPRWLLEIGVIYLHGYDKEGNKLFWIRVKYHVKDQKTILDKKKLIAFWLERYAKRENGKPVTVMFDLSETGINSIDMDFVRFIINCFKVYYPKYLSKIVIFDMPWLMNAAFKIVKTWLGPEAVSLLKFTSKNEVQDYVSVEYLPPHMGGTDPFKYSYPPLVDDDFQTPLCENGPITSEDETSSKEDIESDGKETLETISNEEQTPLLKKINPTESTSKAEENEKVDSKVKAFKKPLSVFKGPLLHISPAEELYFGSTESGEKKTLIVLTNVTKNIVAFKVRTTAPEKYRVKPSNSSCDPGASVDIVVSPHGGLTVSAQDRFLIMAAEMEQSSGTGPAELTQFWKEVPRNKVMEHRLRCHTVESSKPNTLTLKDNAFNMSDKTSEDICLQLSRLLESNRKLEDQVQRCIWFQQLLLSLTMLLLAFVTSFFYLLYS
active: [7] -0.364
inactive: nilotinib 0.054 | [1] -0.146 | dasatinib 0.006 | [2] -0.009 | [3] 0.015 | quisinostat -0.096 | tipifarnib 0.089 | [4] -0.034 | [5] -0.043 | [6] -0.026 | vorinostat 0.039 | silmitasertib 0.071 | [8] -0.02 | entospletinib -0.074

MRPL30 isoform 2 (UniProt Q8TCC3)
inactive: nilotinib -0.048 | [1] -0.066 | dasatinib -0.038 | [2] 0.047 | [3] 0.03 | quisinostat -0.13 | tipifarnib 0.052 | [4] -0.007 | [5] 0 | [6] 0.039 | vorinostat 0.041 | silmitasertib -0.023 | [8] -0.012 | entospletinib -0.046

MBLAC2 (UniProt Q68D91)
Sequence of UniProt Q68D91 (Q68D91 whole entry, looked up): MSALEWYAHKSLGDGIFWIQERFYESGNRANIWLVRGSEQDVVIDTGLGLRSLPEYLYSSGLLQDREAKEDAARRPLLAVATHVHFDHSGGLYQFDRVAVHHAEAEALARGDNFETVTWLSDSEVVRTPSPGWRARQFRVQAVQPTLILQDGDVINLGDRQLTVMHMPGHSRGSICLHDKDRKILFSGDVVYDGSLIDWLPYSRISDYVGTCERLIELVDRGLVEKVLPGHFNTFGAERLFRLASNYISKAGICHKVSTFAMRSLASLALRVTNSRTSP
inactive: nilotinib 0.028 | [1] -0.076 | dasatinib -0.003 | [2] -0.126 | [3] 0.059 | quisinostat 0.026 | tipifarnib 0.08 | [4] 0 | [5] -0.005 | [6] 0.005 | [7] -0.1 | vorinostat 0.084 | silmitasertib -0.015 | [8] -0.074 | entospletinib -0.011

MCUB (UniProt Q9NWR8)
Sequence of UniProt Q9NWR8 (Q9NWR8 whole entry, looked up): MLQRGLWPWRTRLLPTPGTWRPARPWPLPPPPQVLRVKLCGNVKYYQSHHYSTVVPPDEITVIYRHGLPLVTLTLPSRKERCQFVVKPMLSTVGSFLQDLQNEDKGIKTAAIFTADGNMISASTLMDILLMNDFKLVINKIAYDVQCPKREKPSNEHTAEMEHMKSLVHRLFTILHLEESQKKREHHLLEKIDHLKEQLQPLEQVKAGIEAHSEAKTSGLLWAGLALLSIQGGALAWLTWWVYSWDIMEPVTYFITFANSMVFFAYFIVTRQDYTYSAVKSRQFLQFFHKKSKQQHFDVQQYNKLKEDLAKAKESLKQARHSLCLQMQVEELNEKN
inactive: nilotinib -0.142 | [1] 0.119 | dasatinib 0.075 | [2] -0.12 | [3] 0.122 | quisinostat -0.262 | tipifarnib -0.112 | [4] 0.143 | [5] -0.008 | [6] -0.014 | vorinostat 0.129 | silmitasertib 0.057 | [8] 0.027

KMT2A isoform 3 (UniProt Q03164)
inactive: nilotinib 0.098 | dasatinib 0.017 | [2] 0.154 | [3] 0.056 | quisinostat -0.156 | tipifarnib -0.178 | [4] 0.032 | [5] 0.133 | [6] -0.037 | [7] 0.046 | vorinostat 0.101 | silmitasertib 0.012 | [8] 0.066 | entospletinib -0.034
active: [1] -0.428
